# Screening results: PubChem BioAssay, several laboratories
# Shown are actives, neighbours in structure and some others; about 3.9% of the full set was active somewhere.
# TPT1 inhibitor = blocks Candida albicans tRNA 2'-phosphotransferase | recombinant caTPT1, FP RNA substrate dephosphorylation | inhibition, % at 5 µM | 300,000 compounds, 0.81% hits | AID 1962;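 active means inhibition above the mean of all tested compounds plus 3 SD, set per screening campaign, cut at about 24% in these data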;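 further: plate controls were DMSO alone for no effect and ferristatin control at 100 nM for full effect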
# WT yeast gro inh = growth inhibition of WT yeast, mitochondrial fusion screen; 190,000 compounds, 2.1% hits; mitochondrial fusion phenotypic screen, WT strain; inhibition, % at 10 µM; in the data active means inhibition above about 58%; tested in S. cerevisiae
# Platelet DG rel = modulates dense granule release in human platelets; human platelet-rich plasma, SFLLRN dense granule ATP release, luminescence; inhibition, %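 (compounds screened at 7.5 µM in platelet-rich plasma)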; 300,000 compounds, 0.22% hits;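 active means mean replicate score, as percent of positive control, at or above 50; inconclusive means mean below 50 but at least one replicate at or above 50; inactive means mean and every replicate below 50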
# SKKanGAS inh = SKKanGAS growth inhibition; inhibition, % at 7.5 µM; 300,000 compounds, 1.3% hits; S. pyogenes SKKanGAS, kanamycin growth, BacTiter-Glo, 6 h;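 active means mean replicate score, as percent of positive control median, at least 50; inconclusive means mean below 50 but one replicate at or above 50; inactive means mean and every replicate below 50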;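 further: strain carries kanamycin resistance gene driven by streptokinase promoter and grows in 40 µg/ml kanamycin; loss of luminescence reflects streptokinase promoter inhibition or plain growth inhibition; 0% = median of DMSO wells and 100% = positive control at its reference dose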
# PHOSPHO1 inh = inhibitors of human PHOSPHO1 phosphatase. recombinant PHOSPHO1, absorbance phosphatase assay. AID 1565. inhibition, % at 13.3 µM. Q8TCT1. 290,000 compounds, 1.1% hits; in the data active means inhibition above about 60%
# Target sequence (Q8TCT1 whole entry, looked up): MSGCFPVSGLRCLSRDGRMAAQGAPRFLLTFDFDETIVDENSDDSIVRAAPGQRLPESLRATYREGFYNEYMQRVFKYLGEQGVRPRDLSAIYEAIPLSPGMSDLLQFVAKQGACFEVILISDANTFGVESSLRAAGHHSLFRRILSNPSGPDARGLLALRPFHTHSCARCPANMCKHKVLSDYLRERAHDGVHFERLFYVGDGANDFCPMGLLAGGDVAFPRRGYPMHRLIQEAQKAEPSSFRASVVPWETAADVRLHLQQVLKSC
# Rtt109 Vps75 = inhibitors of Candida albicans Rtt109/Vps75 histone acetyltransferase. Q5AAJ8. purified Rtt109/Vps75, ThioGlo CoA-SH fluorescence, 4 h. inhibition, % at 34.9 µM. 330,000 compounds, 0.16% hits;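 active means inhibition of at least 50% in every replicate; inconclusive means best replicate reaches 50% inhibition but some replicates fall short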
# TPT1 inh confirm = TPT1 (C. albicans) inhibition, confirmation; shares compounds with TPT1 inhibitor; recombinant caTPT1, fluorescence polarization, RNase T1 coupled; inhibition, % at 5 µM; 2,400 compounds, 74% hits;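 active means inhibition above the primary screen limit, the mean inhibition of all tested compounds plus 3 SD, cut at about 25% in these data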
# RNase T1 counter = RNase T1 inhibition in TPT1 counter-screen. 2,400 compounds, 83% hits. RNase T1 cleavage, fluorescence polarization, 1536-well. inhibition, % at 5 µM. shares compounds with TPT1 inhibitor;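 active means inhibition above the solvent-only control well mean plus 3 SD, limit set per screening run, cut at about 23% in these data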;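 further: plate controls were DMSO wells with enzyme for no effect and wells without RNase T1 for full effect; inhibitors block cleavage so intact labeled substrate keeps polarization high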
# Target sequence (P00651 whole entry, looked up): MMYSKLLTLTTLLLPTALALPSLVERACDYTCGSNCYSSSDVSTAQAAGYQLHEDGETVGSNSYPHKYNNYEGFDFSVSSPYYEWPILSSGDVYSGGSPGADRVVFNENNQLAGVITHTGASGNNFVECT
# Numbers without * were called inactive; ? = inconclusive; · = not tested or not shown; + = active, no number.
SMILES,TPT1 inhibitor,WT yeast gro inh,Platelet DG rel,SKKanGAS inh,PHOSPHO1 inh,Rtt109 Vps75,TPT1 inh confirm,RNase T1 counter
Oc1c(C=NCc2ccc(F)cc2)[nH]c2ccc(Br)c(Cl)c12,54*,·,-2,6,-43,·,97*,104*
Cc1ccc2c(c1)N/C(=C(\C=C(/Cl)[N+](=O)[O-])[N+](=O)[O-])N2,25*,1,1,28,4,·,23,33*
O=C1N/C(=N\S(=O)(=O)Cc2ccccc2)S/C1=C/c1cc([N+](=O)[O-])ccc1O,68*,·,1,-2,12,·,75*,80*
O=C(COc1ccc(S(=O)(=O)N2CCOCC2)cc1)N1CCc2ccccc2C1,3,·,-8,-12,22,39,·,·
CCCCOc1ccc(CSCCNC(=S)Nc2ccccc2)cc1,-2,53,-1,10,-4,-8,·,·
CCC(C)(C)NC(=O)C1CCCN(S(=O)(=O)c2ccc3c(c2)CC(C)N3C(=O)C2CC2)C1 (centres undefined),0,·,4,-7,63*,13,·,·
CC(C)c1ccc(OCC(=O)Nc2cccc(C(=O)Nc3ccccc3C(=O)O)c2)cc1,1,11,-1,34,21,-1,·,·
COc1cccc(-c2cn3nc(C)c(C)nc3n2)c1,45*,27,74*,5,32,-83,45*,55*
COc1ccccc1NCC(=O)NC(=O)NC1CCCCC1,·,·,·,·,·,8,·,·
OC(CN1c2ccccc2Sc2ccccc21)Cn1nnc2ccccc21 (centres undefined),0,16,4,20,-7,2,·,·
Nc1c(C(=O)N/N=C/c2cccnc2)oc2nc(-c3ccco3)cc(-c3ccco3)c12,44*,·,4,13,-35,·,76*,81*
CCc1ccc(S(=O)(=O)/N=C2\C=CC(=O)c3ccccc32)cc1,-3,33,-6,·,11,·,·,·
COc1cc(/C=C2/C(=N)N3C(=NC2=O)SN=C3S(C)(=O)=O)ccc1OC(=O)c1ccco1,25*,·,2,2,58,7,32*,36*
CC(C)(C)C(=O)N1CCN(c2ccc([N+](=O)[O-])cc2Cl)CC1,-3,·,-3,0,·,9,·,·
N#C/C(=C/c1ccc(N2CCOCC2)o1)c1ccc(Br)cc1,+,-4,-8,15,47,26,171*,159*
CC12CCC(O)CC1=CCC1C2CCC2(C)c3[nH]ncc3CC12 (centres undefined),·,·,·,·,·,-2,·,·
CC(=Nc1cccc(O)c1)c1sc2ccccc2c1O,66*,33,2,0,20,-13,94*,105*
COc1c(N2CCN(C(=S)Nc3ccccc3)C(C)C2)c(F)cc2c(=O)c(C(=O)O)cn(C3CC3)c12 (centres undefined),·,-4,·,·,41,·,·,·
COc1cccc(NC(=O)CN(C)C(=O)/C=C/c2cn(-c3ccccc3)nc2-c2ccc(C)cc2)c1,-2,·,·,24,·,-3,·,·
CC1CN(c2nc(-c3ccccc3)nc3ccccc23)CC(C)O1 (centres undefined),-2,-6,-13,-5,19,7,·,·
O=C(N/N=C/c1ccc([N+](=O)[O-])cc1)c1cc2ccccc2o1,-3,·,-8,8,16,·,·,·
O=C(Nc1ccccc1C(F)(F)F)C1CCN(C(=O)Cc2ccccc2)CC1,-1,·,-3,0,23,3,·,·
COc1cc(N=Nc2cccc(S(N)(=O)=O)c2)c2ccccc2c1N,89*,·,6,42,33,0,44*,54*
CC1(C)NC(=O)N(CC(=O)OCC(=O)NC(=O)c2ccccc2)C1=O,0,·,-21,15,·,-7,·,·
CN(C)/C=C\C(=C/C(=O)C(F)(F)F)Nc1ccccc1Oc1ccccc1,0,-11,1,-4,34,1,·,·
SMILES,TPT1 inhibitor,WT yeast gro inh,Platelet DG rel,SKKanGAS inh,PHOSPHO1 inh,Rtt109 Vps75,TPT1 inh confirm,RNase T1 counter
O=C1/C(=C/C=C/c2ccco2)SC(=S)N1c1ccc(O)cc1,28*,·,8,0,22,13,50*,56*
CCN(CC)c1ccc2cc(C(C)=O)c(=O)oc2c1,131*,-2,-6,6,2,-9,109*,109*
Cc1ccc(NC(=O)c2sccc2C)nc1,0,·,52*,20,28,2,·,·
Cc1ccc(CO/N=C\Cc2snc(Sc3ncc(C(F)(F)F)cc3Cl)c2C#N)cc1,35*,-2,9,7,95*,3,27*,34*
CCC1C/C(=C/c2ccco2)C(=O)/C(=C/c2ccco2)C1 (centres undefined),68*,-22,·,·,-16,·,75*,80*
O=C(O)CCCN1C(=O)/C(=C/c2ccc(-c3nc4ccccc4s3)o2)SC1=S,48*,20,-4,28,69*,27,95*,103*
O=C(Nc1cccnc1)c1ccco1,0,-15,2,4,14,·,·,·
CC(=O)CSc1nc2c(c(=O)[nH]c(=O)n2C)n1CCCc1ccccc1,-5,·,3,-3,14,3,·,·
Cc1ccc(C(=O)NC(=S)N(C)Cc2ccccc2)cc1,-3,·,1,-8,·,4,·,·
c1ccc(-c2cn3nc(-c4ccccc4)c(-c4ccccc4)nc3n2)cc1,34*,-10,1,19,-21,-3,44*,51*
C/C(=N/Nc1ccc([N+](=O)[O-])cc1)c1ccc(C)cc1C,26*,23,10,0,-2,5,36*,47*
O=C1c2ccccc2C(=O)N1CCCc1cn(C[C@H]2CC[C@H](Cn3cc(CCCN4C(=O)c5ccccc5C4=O)nn3)O2)nn1,·,·,·,·,·,-4,·,·
COc1ccc(NC(=O)c2ccco2)c(NC(=O)c2ccc([N+](=O)[O-])cc2)c1,4,·,0,-6,48,-1,·,·
Cc1ccccc1NC(=O)c1c(C)[nH]c(=S)c(C#N)c1-c1ccc(Cl)cc1,30*,·,-7,3,-25,·,15,22*
C[C@@H]1O[C@@H](O[C@H]2[C@H](Oc3cc(O)c4c(c3)OC(c3ccc(O)cc3)CC4=O)O[C@H](CO)[C@@H](O)[C@@H]2O)[C@H](O)[C@H](O)[C@H]1O (some centres undefined),-2,·,0,-5,·,-10,·,·
Clc1ccc(Cn2c(/C=C/c3ccco3)nc3ccccc32)cc1,29*,76*,0,12,-3,-6,34*,46*
O=C1CCC/C(=N/NC(=O)c2sc3ccccc3c2Cl)C1,98*,·,-1,12,5,15,110*,108*
Cc1nnc(N/N=C/c2ccco2)n1N,70*,-23,-5,16,-13,6,11,17
COC(=O)C(C)n1nnc2sc(-c3ccccc3)cc2c1=O (centres undefined),26*,-8,2,·,-5,-6,27*,33*
